The values that follow come from PubChem BioAssay (EPA / NIEHS).

SMILES strings stand for the structures. Inconclusive results are not listed. Activity calls are given as the source filed them. Rule for the calls: active = hit-call score of the fitted dose curve at least 0.9, where 1 is the maximum; inconclusive = response in the unintended direction; inactive = score below 0.9.

Assay [1] can be described thus: TOX21_p53_BLA_p2_viability: Viability Assessment in the Tox21 HCT-116 p53 Agonism Beta-lactamase Assay, Phase 2 (AID 2283591).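 Note: compound exposure lasted 16 h at 37 °C; actives lower the ATP signal meaning cytotoxicity.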 Put shortly: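 Cytotoxicity readout: CellTiter-Glo ATP luminescence, 30 min at room temperature, after the beta-lactamase read. Cells were HCT116 exposed 16 h at 37C to compounds pin-transferred at 217-fold dilution from DMSO stocks.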
Assay [2] deals with Cellular tumor antigen p53 (Homo sapiens) (UniProt P04637). In words: TOX21_p53_BLA_p2_ratio: Tox21 HCT-116 p53 Agonism Beta-lactamase Assay, Ratio, Phase 2 (AID 2283592). A digest of the protocol: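 Cleaved-to-uncleaved substrate ratio (460 vs 530 nm) measured in HCT116 cells with an inducible beta-lactamase reporter linked to p53 activity. Compounds incubated 16 h at 37C before 2 h room-temperature CCF4-AM loading.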
Sequence of Cellular tumor antigen p53 (Homo sapiens) (P04637 whole entry, looked up): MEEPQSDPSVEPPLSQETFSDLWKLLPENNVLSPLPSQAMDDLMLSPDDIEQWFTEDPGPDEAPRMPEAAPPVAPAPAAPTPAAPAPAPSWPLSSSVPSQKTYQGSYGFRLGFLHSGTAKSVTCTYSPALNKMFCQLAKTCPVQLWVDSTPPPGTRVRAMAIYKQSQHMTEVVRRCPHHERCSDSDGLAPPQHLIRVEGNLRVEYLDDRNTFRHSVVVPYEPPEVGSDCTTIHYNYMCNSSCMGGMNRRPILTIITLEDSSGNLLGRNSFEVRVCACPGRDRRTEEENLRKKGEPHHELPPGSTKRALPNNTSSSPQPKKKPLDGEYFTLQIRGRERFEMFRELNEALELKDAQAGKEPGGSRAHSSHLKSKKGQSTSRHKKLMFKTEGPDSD

The target is the same in assay [3]. Kind of assay: TOX21_p53_BLA_p3_ratio: Tox21 HCT-116 p53 Agonism Beta-lactamase Assay, Ratio, Phase 3 (AID 2283596). Put shortly: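 Cells were seeded at 4000/well, rested 5 h at 37C, then dosed with DMSO compound solutions (217-fold dilution) for 16 h. CCF4-AM substrate was loaded for 2 h at room temperature, and the 460/530 nm emission ratio was fitted for gain of signal versus DMSO.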

A short description of assay [4]: TOX21_p53_BLA_p5_viability: Viability Assessment in the Tox21 HCT-116 p53 Agonism Beta-lactamase Assay, Phase 5 (AID 2283600). A digest of the protocol:
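Viability is taken from cellular ATP content, measured by luciferase luminescence in the same wells after the beta-lactamase ratio read. Cells are seeded at 4000 per well and exposed to DMSO-dissolved compounds, diluted 217-fold, for 16 h.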

Assay [5] has as its target Cellular tumor antigen p53 (Homo sapiens) (UniProt P04637). In words: TOX21_p53_BLA_p4_ratio: Tox21 HCT-116 p53 Agonism Beta-lactamase Assay, Ratio, Phase 4 (AID 2283601). Put shortly: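 Signal is the blue/green (460nm/530nm) ratio of cleaved versus uncleaved CCF4-AM substrate, read after 2 h substrate loading. Cells were HCT116 carrying the p53-responsive beta-lactamase reporter, dosed 16 h at 37C, 5% CO2; CellTiter-Glo measured in parallel.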

The target is the same in assay [6]. Kind of assay: TOX21_p53_BLA_p5_ratio: Tox21 HCT-116 p53 Agonism Beta-lactamase Assay, Ratio, Phase 5 (AID 2283599). A digest of the protocol: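 Beta-lactamase reporter ratio (blue 460 nm over green 530 nm, 405 nm excitation) after 2 h CCF4-AM loading, in HCT-116 cells exposed 16 h at 37 C to compounds pinned at 217-fold dilution. Increases relative to DMSO baseline scored.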

Assay [7] is described as follows: TOX21_p53_BLA_p4_viability: Viability Assessment in the Tox21 HCT-116 p53 Agonism Beta-lactamase Assay, Phase 4 (AID 2283597).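 Note: hits lower the luminescence signal meaning cytotoxicity.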 Put shortly:
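Viability is taken as cellular ATP: after 16 h compound exposure of HCT116 cells and a 2 h room-temperature CCF4-AM substrate step, CellTiter-Glo reagent is added and luminescence is measured 30 min later.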

In the case of `CC(C)CCCC(C)CCCC(C)CCCCC(C)CCCC(C)CCCC(C)C` (stereo not given), the compound was classed as inactive in assay [1], in assay [2], in assay [3], in assay [4] and in assay [5].

As for `O=C(O)[C@H](CC(=O)N1C[C@H]2CCCC[C@H]2C1)Cc1ccccc1`, the compound was classed as inactive in assay [1], in assay [2], in assay [3], in assay [6] and in assay [5].

Turning to `O=C(NCC(O)CO)c1c(I)c(C(=O)NCC(O)CO)c(I)c(N(CCO)C(=O)CO)c1I` (stereo not given), the call in assay [1], in assay [2], in assay [3], in assay [4] and in assay [5] was inactive.

With `O=C(CCCN1CCN2CCCC2C1)c1ccc(F)cc1` (stereo not given), the call in assay [1], in assay [2] and in assay [7] was inactive.

Turning to `CC(C)NC[C@@H](O)COc1ccc(CC(N)=O)cc1`, the outcome in assay [1], in assay [2], in assay [3] and in assay [5] was inactive.

On to `Oc1ccc(O)c2c(O)cccc12`, for which the call in assay [1], in assay [2], in assay [3], in assay [4] and in assay [5] was inactive.

In the case of `C1CCN(CN2CCCCC2)CC1`, the compound was called inactive in assay [1], in assay [2], in assay [3] and in assay [5].

For the compound `Cc1cn([C@H]2C[C@H](F)[C@@H](CO)O2)c(=O)[nH]c1=O`, the outcome in assay [1], in assay [2], in assay [3], in assay [4] and in assay [5] was inactive.

Turning to `O=C1NC(=O)[C@@]2(CCOc3ccc(F)cc32)N1`, the compound was classed as inactive in assay [1], in assay [2], in assay [7], in assay [6], in assay [4] and in assay [5].

Turning to `O=S(=O)(Cl)c1c(Cl)cccc1Cl`, the result in assay [1], in assay [2], in assay [7], in assay [6], in assay [4] and in assay [5] was inactive.

For the compound `O=C=Nc1ccc(Cl)c(Cl)c1`, the compound was classed as inactive in assay [1], in assay [2], in assay [7], in assay [6], in assay [4] and in assay [5].

Take `O=C(O)c1cccc(O)c1`: the compound was classed as inactive in assay [1], in assay [2], in assay [7], in assay [6] and in assay [5].

As a reminder, the AC50 is the midpoint of the concentration-response curve, whichever way the signal moves. On to `CN(C)c1ccc(C2(c3ccc(N(C)C)cc3)OC(=O)c3cc(N(C)C)ccc32)cc1`, for which the call in assay [1], in assay [7], in assay [6] and in assay [4] was inactive. In addition, the figures for the AC50 in assay [2] and in assay [5] were 60.7 µM (active) and 38.5 µM (active), respectively.

Take `CC1(C)[C@@H]2CC[C@]3(C2)[C@@H]1C(=O)CCC3(C)C`: the compound was classed as inactive in assay [1], in assay [2], in assay [7], in assay [4] and in assay [5].

As for `CC(O)CN(C)C` (stereo not given), the compound was classed as inactive in assay [1], in assay [2], in assay [7], in assay [6] and in assay [5].

As for `C[C@@H]1O[C@@H](O[C@@H]2[C@@H](O)[C@H](OCCc3ccc(O)c(O)c3)O[C@H](CO[C@@H]3O[C@H](CO)[C@@H](O)[C@H](O)[C@H]3O)[C@H]2OC(=O)/C=C/c2ccc(O)c(O)c2)[C@H](O)[C@H](O)[C@H]1O`, the compound was called inactive in assay [1], in assay [2], in assay [7] and in assay [4].

As for `C=CCCCCCCC=C`, the compound was classed as inactive in assay [1], in assay [2], in assay [7], in assay [4] and in assay [5].

`CC(COc1ccc(C(C)(C)C)cc1)OS(=O)OCCCl` (stereo not given): the compound was called inactive in assay [1], in assay [2], in assay [7], in assay [6], in assay [4] and in assay [5].

In the case of `C=C1c2c(Cl)ccc(O)c2C(O)=C2C(=O)[C@]3(O)C(O)=C(C(N)=O)C(=O)[C@@H](N(C)C)[C@@H]3[C@@H](O)[C@H]12`, the result in assay [1], in assay [2], in assay [7] and in assay [4] was inactive.

As to `CC1c2ccccc2CN1NC(=O)c1ccc(Cl)c(S(N)(=O)=O)c1` (stereo not given), the outcome in assay [1], in assay [2], in assay [7], in assay [6] and in assay [5] was inactive.

Regarding `COc1nc(N)nc2nc[nH]c12`, the call in assay [1], in assay [2], in assay [7] and in assay [4] was inactive.

Consider `CN1CCCN=C1COC(=O)C(O)(c1ccccc1)C1CCCCC1` (stereo not given), for which the compound was called inactive in assay [1], in assay [2], in assay [7], in assay [6] and in assay [5].

In the case of `C=C1C[C@@]23CC[C@H]4[C@@](C)(CCC[C@@]4(C)C(=O)O[C@@H]4O[C@H](CO)[C@@H](O)[C@H](O)[C@H]4O)[C@@H]2CC[C@]1(O[C@@H]1O[C@H](CO)[C@@H](O)[C@H](O[C@@H]2O[C@H](CO)[C@@H](O)[C@H](O)[C@H]2O)[C@H]1O[C@@H]1O[C@H](CO)[C@@H](O)[C@H](O)[C@H]1O)C3`, the compound was called inactive in assay [1], in assay [2], in assay [7], in assay [6], in assay [4] and in assay [5].

As to `CO/N=C(/C(=O)N[C@@H]1C(=O)N2C(C(=O)OCOC(=O)C(C)(C)C)=C(C)CS[C@H]12)c1csc(N)n1`, the call in assay [1], in assay [2], in assay [7] and in assay [4] was inactive.

Regarding `CCCCCCCC/C=C\CCCCCCCCN`, the outcome in assay [1], in assay [2], in assay [7], in assay [6] and in assay [5] was inactive.

`CN1CCN(CCCN2c3ccccc3Sc3ccc(S(=O)(=O)N(C)C)cc32)CC1`: the result in assay [1], in assay [2], in assay [7], in assay [6], in assay [4] and in assay [5] was inactive.

`O=S(=O)(O)CCS`: the outcome in assay [1], in assay [2], in assay [7], in assay [6], in assay [4] and in assay [5] was inactive.
